Data from PubChem BioAssay (NCI).
This is part of a sample that, as a whole, favours compounds with a hit. Of some 79,000 tested, about 15% had one in any assay. Active and inactive are the calls of the source. Cut-off read from the data, not from the text of the source: active = growth inhibition above about 70%; inactive = the rest.

Key:
[1] = NCI Yeast Anticancer Drug Screen. Data for the rad52 strain (AID 147);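 note: 0% = growth of vehicle-treated control cultures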; conditions: S. cerevisiae rad52 mutant growth inhibition, hits give high values
Summary of the method: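 The repair-mutant yeast strain was incubated with compounds, then growth was read and inhibition derived relative to vehicle.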

[2] = NCI Yeast Anticancer Drug Screen. Data for the wt1 strain (AID 149);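 note: 0% = growth of vehicle-treated wt1 cultures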; conditions: S. cerevisiae wt1 strain (SPY 50644) growth inhibition, hits give high values
Summary of the method: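 Using yeast strain wt1, compound-induced growth inhibition was determined against vehicle-treated cultures.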

[3] = NCI Yeast Anticancer Drug Screen. Data for the rad50EPP+ strain (AID 151);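 note: 0% = growth of vehicle-treated control cultures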; conditions: S. cerevisiae rad50 mutant strain, hits give high values
Summary of the method: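 Vehicle-normalised growth inhibition; rad50EPP+ yeast strain, altered in DNA damage repair, compound-treated.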

[4] = NCI Yeast Anticancer Drug Screen. Data for the mgt1 strain (AID 153); conditions: S. cerevisiae mgt1 mutant growth inhibition, hits give high values
Summary of the method: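 Vehicle-normalized growth inhibition is determined in mgt1 yeast, a strain selected for a defined alteration in DNA repair or cell cycle control.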

[5] = NCI Yeast Anticancer Drug Screen. Data for the rad50 strain (AID 155);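 note: 0% = growth of vehicle-only cultures of the same strain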; conditions: S. cerevisiae rad50 strain growth inhibition, hits give high values
Summary of the method: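 Relative growth inhibition (compound vs vehicle) was measured in yeast with a defined repair-gene alteration.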

[6] = NCI Yeast Anticancer Drug Screen. Data for the mec2-1 strain (AID 157); conditions: S. cerevisiae mec2-1 strain, hits give high values
Summary of the method: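 Mutant yeast (mec2-1) grown with compound; growth inhibition relative to vehicle control reported.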

[7] = NCI Yeast Anticancer Drug Screen. Data for the rad14 strain (AID 159);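 note: 0% = growth of vehicle-treated control cultures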; conditions: S. cerevisiae rad14 strain growth inhibition, hits give high values
Summary of the method: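 Screen for anticancer potential: a yeast strain altered in DNA damage repair is grown with compound, and reduced growth is quantified against vehicle controls.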

[8] = NCI Yeast Anticancer Drug Screen. Data for the sgs1 mgt1 strain (AID 161);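 note: 0% = growth of cultures given vehicle only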; conditions: S. cerevisiae sgs1 mgt1 strain, hits give high values
Summary of the method: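 Percent growth inhibition was derived by comparing compound-exposed mutant yeast with vehicle-exposed cultures. The strain carries alterations in DNA damage repair.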

[9] = NCI Yeast Anticancer Drug Screen. Data for the CLN2oe strain (AID 163);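 note: 0% = growth of vehicle-only control cultures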; conditions: S. cerevisiae CLN2oe strain, hits give high values
Summary of the method: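 Compounds are applied to yeast harbouring a defined cell-cycle control change; reduced growth compared with vehicle-treated controls gives the value.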

[10] = NCI Yeast Anticancer Drug Screen. Data for the cln2 rad14 strain (AID 165);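 note: 0% = growth equal to vehicle treated cultures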; conditions: S. cerevisiae cln2 rad14 strain, hits give high values
Summary of the method: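 Readout is yeast growth inhibition versus vehicle-treated controls, using a strain with cln2 and rad14 alterations exposed to compound.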

[11] = NCI Yeast Anticancer Drug Screen. Data for the bub3 strain (AID 167); conditions: S. cerevisiae bub3 mutant strain, hits give high values
Summary of the method: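 Screening used yeast with an engineered genetic alteration affecting cell cycle control. Compound-exposed cultures were compared with vehicle cultures, and reduced growth was taken as inhibition.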

[12] = NCI Yeast Anticancer Drug Screen. Data for the wt2 strain (AID 169);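 note: 0% = growth of vehicle-treated yeast cultures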; conditions: S. cerevisiae wt2 strain growth inhibition, hits give high values
Summary of the method: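 Against vehicle-treated controls, the growth of yeast exposed to each compound was compared, and the inhibition was recorded.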

[13] = NCI Yeast Anticancer Drug Screen. Data for the mlh1 strain (AID 171);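 note: 0% = growth of vehicle-treated control cultures of the same strain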; conditions: S. cerevisiae mlh1 strain growth inhibition, hits give high values
Summary of the method: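 Measured: yeast growth. Reference: vehicle-treated controls. Organism: strain with a defined alteration affecting DNA damage repair or cell cycle control, treated with compound.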

[14] = NCI Yeast Anticancer Drug Screen. Data for the sgs1 strain (AID 173);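 note: 0% = growth of vehicle-only control cultures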; conditions: S. cerevisiae sgs1 mutant, hits give high values
Summary of the method: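 Each compound was added to cultures of the altered yeast strain. Growth was recorded, and inhibition was derived by comparison with vehicle controls.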

[15] = NCI Yeast Anticancer Drug Screen. Data for the mlh1 rad18 strain (AID 175); conditions: S. cerevisiae mlh1 rad18 strain growth inhibition, hits give high values
Summary of the method: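 Genetically defined yeast (DNA repair-deficient) exposed to compounds; growth inhibition determined relative to vehicle.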

[16] = NCI Yeast Anticancer Drug Screen. Data for the rad18 strain (AID 177); conditions: S. cerevisiae rad18 mutant growth inhibition, hits give high values
Summary of the method: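 Vehicle-treated cultures served as the baseline for scoring compound-induced growth inhibition in DNA-repair-mutant yeast.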

[17] = at 5.0 µM (retest, dose inferred, filed as 0.5)
[18] = at 50.0 µM (retest, dose inferred, filed as 5.0)

Measured: growth inhibition

CN1c2ccc(Cl)cc2C(=O)NC1c1ccc([N+](=O)[O-])s1 (stereo unspecified)
active: [1]; at 33.0 µM 97% | [1]; at 100.0 µM 97% | [2]; at 33.0 µM 92% | [2]; at 100.0 µM 96% | [4]; at 33.0 µM 97% | [4]; at 100.0 µM 96% | [5]; at 11.0 µM 72% | [5]; at 33.0 µM 97% | [5]; [18] 95% | [5]; at 50.0 µM 91.3% | [5]; at 100.0 µM 96% | [6]; at 33.0 µM 93% | [6]; [18] 95% | [6]; at 50.0 µM 93.2% | [6]; at 100.0 µM 96% | [7]; at 11.0 µM 71% | [7]; at 33.0 µM 96% | [7]; at 100.0 µM 97% | [8]; [18] 94% | [8]; at 50.0 µM 93.8% | [9]; at 33.0 µM 92% | [9]; at 100.0 µM 97% | [10]; [18] 96% | [10]; at 50.0 µM 91% | [11]; at 33.0 µM 93% | [11]; [18] 97% | [11]; at 50.0 µM 92.4% | [11]; at 100.0 µM 97% | [12]; at 33.0 µM 97% | [12]; at 100.0 µM 97% | [13]; at 33.0 µM 96% | [13]; at 100.0 µM 97% | [14]; at 33.0 µM 95% | [14]; at 100.0 µM 96% | [15]; [18] 98% | [15]; at 50.0 µM 92.8% | [16]; at 11.0 µM 81% | [16]; at 33.0 µM 96% | [16]; at 100.0 µM 97%
inactive: [1]; at 1.2 µM 27% | [1]; at 3.7 µM 30% | [1]; at 11.0 µM 65% | [2]; at 1.2 µM 5% | [2]; at 3.7 µM 1% | [2]; at 11.0 µM 17% | [3]; at 1.2 µM 0% | [3]; at 3.7 µM -4% | [3]; at 11.0 µM 18% | [3]; at 33.0 µM 61% | [3]; at 100.0 µM 67% | [4]; at 1.2 µM -5% | [4]; at 3.7 µM 8% | [4]; at 11.0 µM 23% | [5]; at 1.2 µM 20% | [5]; at 3.7 µM 39% | [5]; [17] 9% | [6]; at 1.2 µM -7% | [6]; at 3.7 µM -52% | [6]; [17] 19% | [6]; at 11.0 µM 14% | [7]; at 1.2 µM -8% | [7]; at 3.7 µM -3% | [8]; [17] -10% | [9]; at 1.2 µM 4% | [9]; at 3.7 µM -2% | [9]; at 11.0 µM -3% | [10]; [17] 37% | [11]; at 1.2 µM 0% | [11]; at 3.7 µM 2% | [11]; [17] -1% | [11]; at 11.0 µM 11% | [12]; at 1.2 µM 7% | [12]; at 3.7 µM 4% | [12]; at 11.0 µM 42% | [13]; at 1.2 µM 13% | [13]; at 3.7 µM 14% | [13]; at 11.0 µM 51% | [14]; at 1.2 µM -4% | [14]; at 3.7 µM 13% | [14]; at 11.0 µM 58% | [15]; [17] 2% | [16]; at 1.2 µM 3% | [16]; at 3.7 µM 25%

O=CC=C(c1ccccc1)c1ccccc1
inactive: [1]; at 1.2 µM -2% | [1]; at 3.7 µM 0% | [1]; at 11.0 µM -9% | [1]; at 33.0 µM 8% | [2]; at 1.2 µM -3% | [2]; at 3.7 µM 3% | [2]; at 11.0 µM -4% | [2]; at 33.0 µM 10% | [3]; at 1.2 µM 20% | [3]; at 3.7 µM 18% | [3]; at 11.0 µM 26% | [3]; at 33.0 µM 43% | [4]; at 1.2 µM -10% | [4]; at 3.7 µM -6% | [4]; at 11.0 µM 2% | [4]; at 33.0 µM 10% | [5]; at 1.2 µM 8% | [5]; at 3.7 µM 5% | [5]; [17] 41% | [5]; at 11.0 µM 4% | [5]; at 33.0 µM 11% | [5]; at 50.0 µM 39.6% | [6]; at 1.2 µM 4% | [6]; at 3.7 µM 0% | [6]; [17] 51% | [6]; at 11.0 µM 0% | [6]; at 33.0 µM 20% | [6]; at 50.0 µM -13.3% | [7]; at 1.2 µM 7% | [7]; at 3.7 µM -2% | [7]; at 11.0 µM 3% | [7]; at 33.0 µM 10% | [8]; [17] -9% | [9]; at 1.2 µM 16% | [9]; at 3.7 µM 5% | [9]; at 11.0 µM 13% | [9]; at 33.0 µM 20% | [10]; [17] 36% | [10]; at 50.0 µM 39.1% | [11]; at 1.2 µM -11% | [11]; at 3.7 µM -13% | [11]; [17] 30% | [11]; at 11.0 µM -32% | [11]; at 33.0 µM -10% | [11]; at 50.0 µM 40.6% | [12]; at 1.2 µM 4% | [12]; at 3.7 µM 9% | [12]; at 11.0 µM 6% | [12]; at 33.0 µM 22% | [13]; at 1.2 µM 5% | [13]; at 3.7 µM 10% | [13]; at 11.0 µM 16% | [13]; at 33.0 µM 19% | [14]; at 1.2 µM -3% | [14]; at 3.7 µM 4% | [14]; at 11.0 µM 11% | [14]; at 33.0 µM 43% | [15]; [17] 16% | [15]; at 50.0 µM 28.4% | [16]; at 1.2 µM 20% | [16]; at 3.7 µM 26% | [16]; at 11.0 µM 25% | [16]; at 33.0 µM 34%
active: [1]; at 100.0 µM 95% | [2]; at 100.0 µM 98% | [3]; at 100.0 µM 83% | [4]; at 100.0 µM 98% | [5]; [18] 86% | [5]; at 100.0 µM 98% | [6]; [18] 93% | [6]; at 100.0 µM 98% | [7]; at 100.0 µM 98% | [8]; [18] 97% | [8]; at 50.0 µM 80% | [9]; at 100.0 µM 98% | [10]; [18] 99% | [11]; [18] 98% | [11]; at 100.0 µM 98% | [12]; at 100.0 µM 97% | [13]; at 100.0 µM 99% | [14]; at 100.0 µM 99% | [15]; [18] 90% | [16]; at 100.0 µM 98%
